Among the data in PubChem BioAssay (NCI) are growth values, retold here.

This is part of a sample that, as a whole, favours compounds with a hit. Of some 83,000 tested, about 20% had one in any assay.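 Note: values are percent growth. 100 is the growth of untreated cells, values between 100 and 0 indicate rising inhibition; between -100 and 0 indicates cell death.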 A number with no mark means an inactive call. Calls of active or inactive are those of the source. Rule for the calls: active = growth percent below 10; inactive = the rest.

This assay has as its system MDA-MB-468 breast. The experiment in a line: NCI-60 one-dose screen, 48 h (100 = growth as untreated, 0 = no growth, -100 = all killed). The settings on record: 10 µM unless noted.
On to `O=C1C=CC(=O)N1C1c2ccccc2-c2ccccc21`, for which the growth was 66.9%.
In the case of `COC(=O)[C@]1(C)CC[C@]2(C)CC[C@]3(C)C(=CC(=O)[C@@H]4[C@@]5(C)CCC(=O)NC(C)(C)[C@@H]5CC[C@]43C)[C@@H]2C1` it was -49.5% [100 µM] (active).
For the molecule `CCC(c1ccc(OC)cc1)C(CC)c1ccc(OCC[N+](C)(C)C)cc1` (centres undefined), the growth was 19.3%.
Turning to `Cc1c2c[n+](C(C)C)ccc2c(C)c2c1[nH]c1ccccc12`, the growth was -37% (active).
